From PubChem BioAssay
ssDAF-12 act: activators of S. stercoralis DAF-12 nuclear receptor; activation, % at 6.8 µM; AID 652126; HEK293 ssDAF-12/GRIP1 lit1-tk-luc reporter, luminescence; % of 3 µM dafachronic acid response; actives 1% (n = 370,000);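 active = activation above the mean over all tested compounds plus 3 SD, cut at about 0.9% in these data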
DAX1 inh-1: inhibitors of human orphan nuclear receptor DAX1 (NR0B1); P51843; HEK293 Gal4-DAX1 luciferase reporter, luminescence; inhibition, % at 6.75 µM; actives 0.99% (n = 340,000);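 active = inhibition above the mean over all tested compounds plus 3 SD, cut at about 4.2% in these data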;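 note: inhibition shows as a rise in luminescence from relieved DAX1 repression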
Target sequence (P51843 207-470 limits assumed): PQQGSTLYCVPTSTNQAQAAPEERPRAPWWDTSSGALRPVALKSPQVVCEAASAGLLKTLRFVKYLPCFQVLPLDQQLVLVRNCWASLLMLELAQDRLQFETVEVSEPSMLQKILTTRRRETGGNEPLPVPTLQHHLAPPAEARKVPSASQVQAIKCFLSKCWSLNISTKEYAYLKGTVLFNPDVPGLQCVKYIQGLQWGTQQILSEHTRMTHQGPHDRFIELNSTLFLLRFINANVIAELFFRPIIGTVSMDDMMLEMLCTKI
hcDAF-12 act: activates DAF-12 receptor from parasite H. contortus; activation, % at 6.8 µM; HEK293 hcDAF-12 lit1-tk-luc reporter, luminescence; 0% DMSO, 100% Δ7-dafachronic acid; actives 1.4% (n = 370,000);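 active = activation above the mean of all tested compounds plus 3 SD, cut at about 5.5% in these data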
FXN GAA850 act: increases GAA850 frataxin promoter reporter activity; HEK293 lucGAA850 FXN promoter luciferase reporter, 24 h; percent of 10 µM SAHA response; activation, % at 6 µM; actives 0.56% (n = 360,000); AID 540364;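 active = activation above the average of all compounds screened plus 3 SD, cutoff fixed separately per campaign, cut at about 7.5% in these data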
DAX1 inh-2: DAX1 (NR0B1) inhibition, primary screen; actives 1.1% (n = 370,000); AID 652010; HEK293T StAR-luciferase reporter, SF-1/DAX-1 repression relief; inhibition, % at 6.8 µM;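 active = inhibition above the mean over all tested compounds plus 3 SD, cut at about 3.6% in these data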;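 note: higher inhibition means more luminescence from relief of DAX-1 repression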
hgDAF-12 ag: agonists of H. glycines DAF-12 nuclear receptor. HEK293 GAL4-hgDAF12 UAS-luciferase reporter, agonist luminescence; normalized to butyrate control. activation, % at 6.8 µM. actives 1.8% (n = 370,000). AID 687014;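 active = activation above a cutoff set at the mean of all screened compounds plus 3 SD, cut at about 10% in these data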
Numbers stand for hits; i = inactive; nt = not tested or not shown. Only some compounds are listed: those with a hit (about 4.5% of all), similar ones and a draw of the others.

SMILES | ssDAF-12 act | DAX1 inh-1 | hcDAF-12 act | FXN GAA850 act | DAX1 inh-2 | hgDAF-12 ag
Cc1ccc(S(N)(=O)=O)cc1NC(=O)c1ccc2c3c(cccc13)CC2 | i | i | i | i | i | i
Cc1ccc(OCCn2c(CCNC(=O)C3CCCCCC3)nc3ccccc32)cc1 | i | nt | i | nt | nt | i
Cc1ccc(C(=O)Cn2nnc3ccccc32)cc1 | i | i | i | i | i | 11.3
CCN(CC)c1ccc(C(=O)OCC(=O)Nc2sccc2C#N)cc1 | i | i | i | i | i | 10.7
CC1CCC/C(=N/NC(=O)c2ccccc2-n2cccc2)C1 (stereo unspecified) | i | i | 6.1 | i | i | i
Cc1ccc(CN2CCCCC(NC(=O)c3ccc(-c4ccccc4)cc3)C2=O)cc1 (stereo unspecified) | i | nt | i | nt | i | i
NNC(=O)c1ccc2c(c1)S(=O)(=O)NNC2=O | i | i | i | i | i | 11
Cc1ccc(CN2CCC(CNC(=O)Nc3ccccc3F)CC2)cc1 | i | 4.4 | i | i | i | i
Cn1c(=O)c2cc(S(=O)(=O)N3CCN(CCO)CC3)ccc2n(C)c1=O | i | nt | i | nt | i | i
Cc1cc(C)c(C)c(S(=O)(=O)Nc2ccccc2C(=O)O)c1C | i | 4.9 | i | i | i | i
Cc1cc(C)cc(NC(=O)C2(C(=O)C3CC3)CC(c3ccccc3C(F)(F)F)=NO2)c1 (stereo unspecified) | i | nt | i | nt | i | i
COc1ccc(NC(=O)CN(C)C(=O)Cc2c[nH]c3ccccc23)cc1 | i | i | 6.4 | i | i | i
Cc1cc(C)nc(NC(=O)c2ccc(Br)s2)n1 | i | i | i | i | i | i
O=C(/C=C/c1ccncc1)c1ccc(NC(=O)c2ccccc2F)cc1 | nt | i | nt | 12 | nt | nt
Cc1cc(NC(=O)C(C)SCC(=O)Nc2nnc(CC(C)C)s2)no1 (stereo unspecified) | i | i | i | i | 3.6 | i
O[C@H](COc1ccccc1)CN1CCC(C(O)(c2ccccc2)c2ccccc2)CC1 | i | nt | i | nt | i | i
O=C(COc1ccccc1)Nc1cc(Cl)ccc1Cl | i | 4.6 | 5.9 | i | i | i
CCc1ccccc1NC(=O)CSc1ccsc1[N+](=O)[O-] | i | i | i | i | i | i
Cc1ccc(N2CCN(/N=C\c3cccnc3)CC2)cc1 | i | nt | i | nt | i | i
c1ccc2oc(SCc3cn4ccsc4n3)nc2c1 | i | i | i | i | i | i
COc1ccc([C@@H]2[C@@H]3C(=O)N(C(C)(C)C)C(=O)[C@@H]3[C@]3(Cc4ccccc4)C(=O)N(c4cccc(F)c4)C(=O)N23)cc1 | i | i | i | i | i | i
CC(C)CC1NC(=O)c2cc3ccccc3cc2-n2c1nc1cc(Cl)ccc1c2=O (stereo unspecified) | i | i | i | i | i | i
COc1ccc(-n2c(SCC(=O)NCC3CCCO3)nnc2-c2ccncc2)cc1 (stereo unspecified) | i | nt | i | nt | i | i
O=C(Nc1ccc2c(c1)Cc1ccccc1-2)c1ccccc1F | i | i | i | i | i | 11
CCCCCCCCN1C(=O)[C@@H](CC(=O)NCCc2ccccc2OC)C[C@@]2(C(=O)OC)C1=C[C@H](C(C)C)O[C@@H]2C1CC1 | i | nt | i | nt | i | i
SMILES | ssDAF-12 act | DAX1 inh-1 | hcDAF-12 act | FXN GAA850 act | DAX1 inh-2 | hgDAF-12 ag
Cn1cc(/C=C(\NC(=O)c2ccccc2)C(=O)NCCCN2CCOCC2)c2ccccc21 | 1.3 | i | i | i | i | i
O=C(NCc1ccccc1)N1CCC(Cc2ccccc2)CC1 | i | i | i | i | i | i
Cc1ccc(NC(=O)c2oc3ccccc3c2NC(=O)c2ccc3c(c2)OCO3)cc1 | 1.1 | i | i | i | i | i
CC(C)[C@H](NC(=O)c1ccccc1)C(=O)OCC(=O)NCc1ccc(F)cc1 | i | 5.4 | i | i | i | i
COc1cc2c(cc1C1C(C#N)=C(N)OC3=C1C(=O)CC(C)(C)C3)OCO2 (stereo unspecified) | i | 4.9 | i | i | i | i
CCc1ccc(NC(=O)c2ccc(NC3=NC4CS(=O)(=O)CC4S3)cc2)cc1 (stereo unspecified) | i | i | i | i | i | i
O=C(O)c1ccccc1C(=O)c1ccc(N2CCOCC2)c([N+](=O)[O-])c1 | 1.1 | i | i | i | i | i
Cc1cccc(/C(N)=N/OC(=O)c2ccoc2C)c1 | i | i | i | i | i | i
CC(C)(C)C(=O)NC(=S)N1CCc2ccccc21 | i | i | i | i | i | i
CN(CCO)c1cccc2c1S(=O)(=O)N(Cc1cn(Cc3ccc(F)cc3)nn1)Cc1ccccc1O2 | i | nt | i | nt | i | i
CCOC(=O)c1cc2c(s1)-c1ccccc1CC2 | i | i | 6.4 | i | i | i
Cc1cccc(N=C2NN=C(c3ccc4c(c3)OCCO4)CS2)c1 | i | i | i | i | i | i
O=C1CCCc2nc3c(cc21)C(O)Oc1c-3ccc2ccccc12 (stereo unspecified) | i | i | i | i | i | 12
CCOc1cc(/C=C2\CCCC(C(=O)C(F)(F)F)=C2O)ccc1O | i | i | i | i | 3.7 | i
CC(C)NC(=O)C1C(c2ccc(C(F)(F)F)cc2)=Nc2ccccc2N1C(=O)c1ccccc1 (stereo unspecified) | 1.5 | nt | i | nt | i | i
O=C(N/N=C/c1ccc[nH]1)c1ccc2c(c1)OCO2 | i | i | i | i | i | 11
Cc1c(COc2ccc3ccccc3c2)nnn1CC(=O)NS(=O)(=O)c1ccccc1C(F)(F)F | i | nt | i | i | i | i
CC(=O)N1c2ccccc2C(=O)NCC1C(=O)NC(C)(C)C (stereo unspecified) | i | nt | i | nt | i | i
COc1ccc2c(c1)C(c1cccs1)=NNC(c1ccncc1)=N2 | i | i | i | 9.4 | i | i
O=C(C1CCCN(S(=O)(=O)c2ccccc2F)C1)N1CCN(Cc2ccccc2)CC1 (stereo unspecified) | i | nt | i | nt | i | i
CCOc1ccc(C2N(c3ccc(Cl)cc3)C(=O)C3CCCN32)cc1OC (stereo unspecified) | i | i | i | i | i | i
O=C(Nc1ccc(Cl)c(Cl)c1)c1cccnc1 | i | 6.3 | i | i | i | i
O=C(NCCN1CCC(Cc2ccccc2)CC1)C1CCCN(S(=O)(=O)c2cccs2)C1 (stereo unspecified) | i | nt | i | nt | i | i
O=C(O)c1cc(=O)[nH]c2c(Cl)cccc12 | i | i | 5.8 | i | i | i
O=C(CSc1ccccc1F)Nc1ccc(N2CCOCC2)cc1 | i | i | i | i | i | 12
CC(C)OC(=O)CC(=O)CSc1nc2c(cc1C#N)CCCCC2 | i | i | i | i | i | i
